The target of experiment [1] is Homeodomain-interacting protein kinase 1 (Homo sapiens) (UniProt Q86Z02). Conditions: at 0.1 µM.
For experiment [2] the target is unchanged. Conditions: at 1 µM.
In experiment [3] the target is T1, Homeodomain-interacting protein kinase 4 (Homo sapiens) (UniProt Q8NE63).
T1 sequence (whole entry): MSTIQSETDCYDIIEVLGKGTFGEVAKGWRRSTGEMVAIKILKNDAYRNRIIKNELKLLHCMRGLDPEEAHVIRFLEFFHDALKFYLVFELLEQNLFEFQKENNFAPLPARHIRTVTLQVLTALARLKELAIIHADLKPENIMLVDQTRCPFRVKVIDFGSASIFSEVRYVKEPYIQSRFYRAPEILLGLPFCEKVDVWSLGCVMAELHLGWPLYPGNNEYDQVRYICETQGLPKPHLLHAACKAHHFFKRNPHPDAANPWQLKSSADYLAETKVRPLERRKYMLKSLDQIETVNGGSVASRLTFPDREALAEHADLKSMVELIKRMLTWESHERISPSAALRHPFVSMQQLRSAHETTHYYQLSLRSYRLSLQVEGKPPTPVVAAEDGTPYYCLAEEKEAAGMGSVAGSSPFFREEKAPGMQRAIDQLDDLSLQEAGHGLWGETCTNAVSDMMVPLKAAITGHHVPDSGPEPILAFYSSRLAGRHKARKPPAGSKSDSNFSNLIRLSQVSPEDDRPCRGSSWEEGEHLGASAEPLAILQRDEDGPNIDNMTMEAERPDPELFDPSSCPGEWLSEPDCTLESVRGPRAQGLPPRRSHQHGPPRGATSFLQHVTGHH
Conditions: at 0.1 µM.

Experiment [4] deals with T1, Homeodomain-interacting protein kinase 4 (Homo sapiens). Conditions: at 1 µM.
For experiment [5], the target named is Mitogen-activated protein kinase 9 (Homo sapiens) (UniProt P45984). Conditions: at 0.1 µM.
The target is the same in experiment [6]. Conditions: at 1 µM.
Experiment [7] deals with Mitogen-activated protein kinase 1 (Homo sapiens) (UniProt P28482). Conditions: at 0.1 µM.
The target is the same in experiment [8]. Conditions: at 1 µM.
Experiment [9] has as its target Mitogen-activated protein kinase 3 (Homo sapiens) (UniProt P27361). Conditions: at 0.1 µM.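 Also: each value is a mean inhibition figure.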
Experiment [10] has as its target Glycogen synthase kinase-3 beta (Homo sapiens) (UniProt P49841). Conditions: at 1 µM.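 Also: reported values are mean percent inhibition of GSK3B.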

Chain of Mitogen-activated protein kinase 3 (Homo sapiens) (P27361 whole entry): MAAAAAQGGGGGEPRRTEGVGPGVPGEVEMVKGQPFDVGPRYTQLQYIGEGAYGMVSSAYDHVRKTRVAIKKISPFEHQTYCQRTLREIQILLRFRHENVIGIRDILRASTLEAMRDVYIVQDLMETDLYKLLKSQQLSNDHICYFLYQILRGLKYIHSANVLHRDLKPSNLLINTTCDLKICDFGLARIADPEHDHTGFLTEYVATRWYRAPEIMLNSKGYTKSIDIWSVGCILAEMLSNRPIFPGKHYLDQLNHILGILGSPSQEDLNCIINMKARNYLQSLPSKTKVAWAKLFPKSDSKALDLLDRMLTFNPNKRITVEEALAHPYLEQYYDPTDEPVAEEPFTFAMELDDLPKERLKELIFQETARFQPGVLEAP
Chain of Homeodomain-interacting protein kinase 1 (Homo sapiens) (Q86Z02 whole entry, looked up): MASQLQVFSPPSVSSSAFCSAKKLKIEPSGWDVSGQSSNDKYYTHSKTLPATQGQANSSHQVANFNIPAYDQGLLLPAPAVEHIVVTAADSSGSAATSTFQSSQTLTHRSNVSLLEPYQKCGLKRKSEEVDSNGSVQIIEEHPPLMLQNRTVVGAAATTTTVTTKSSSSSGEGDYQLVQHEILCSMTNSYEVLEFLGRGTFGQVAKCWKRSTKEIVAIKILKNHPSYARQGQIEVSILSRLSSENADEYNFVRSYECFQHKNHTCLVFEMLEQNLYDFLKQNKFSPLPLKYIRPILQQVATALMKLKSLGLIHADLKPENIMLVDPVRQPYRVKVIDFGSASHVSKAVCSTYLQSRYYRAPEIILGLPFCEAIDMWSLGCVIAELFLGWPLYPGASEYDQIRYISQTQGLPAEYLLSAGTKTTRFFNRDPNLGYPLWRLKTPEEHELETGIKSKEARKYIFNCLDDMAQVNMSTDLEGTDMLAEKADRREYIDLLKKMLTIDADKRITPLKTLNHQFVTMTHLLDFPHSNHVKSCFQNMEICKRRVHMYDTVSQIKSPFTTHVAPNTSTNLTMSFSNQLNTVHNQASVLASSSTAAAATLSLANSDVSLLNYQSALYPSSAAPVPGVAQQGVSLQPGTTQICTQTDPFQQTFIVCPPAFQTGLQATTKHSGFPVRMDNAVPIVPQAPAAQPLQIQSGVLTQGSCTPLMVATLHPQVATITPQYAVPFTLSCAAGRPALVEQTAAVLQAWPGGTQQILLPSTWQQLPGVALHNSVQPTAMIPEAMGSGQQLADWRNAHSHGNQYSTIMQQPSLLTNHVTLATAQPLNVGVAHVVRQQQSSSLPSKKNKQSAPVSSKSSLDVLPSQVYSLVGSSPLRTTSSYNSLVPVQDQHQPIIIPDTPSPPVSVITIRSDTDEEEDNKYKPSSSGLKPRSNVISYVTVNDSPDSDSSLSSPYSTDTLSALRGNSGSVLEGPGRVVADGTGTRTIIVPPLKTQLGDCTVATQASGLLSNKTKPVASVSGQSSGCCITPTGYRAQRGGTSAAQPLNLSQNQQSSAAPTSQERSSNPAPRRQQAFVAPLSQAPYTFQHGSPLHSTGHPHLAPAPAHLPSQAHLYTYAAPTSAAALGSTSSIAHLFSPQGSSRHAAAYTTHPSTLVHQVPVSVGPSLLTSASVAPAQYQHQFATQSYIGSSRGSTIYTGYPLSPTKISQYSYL
Chain of Glycogen synthase kinase-3 beta (Homo sapiens) (P49841 whole entry, looked up): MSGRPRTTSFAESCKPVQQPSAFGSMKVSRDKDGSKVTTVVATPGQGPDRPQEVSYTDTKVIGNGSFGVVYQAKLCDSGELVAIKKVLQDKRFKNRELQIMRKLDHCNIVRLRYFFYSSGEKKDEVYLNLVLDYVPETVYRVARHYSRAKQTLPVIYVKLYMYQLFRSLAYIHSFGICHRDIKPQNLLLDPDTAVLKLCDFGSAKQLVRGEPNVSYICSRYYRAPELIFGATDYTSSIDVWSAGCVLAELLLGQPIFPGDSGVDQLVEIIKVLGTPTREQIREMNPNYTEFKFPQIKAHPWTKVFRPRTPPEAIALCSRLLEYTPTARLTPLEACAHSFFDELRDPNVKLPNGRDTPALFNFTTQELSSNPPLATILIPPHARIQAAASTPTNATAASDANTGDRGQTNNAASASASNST
Chain of Mitogen-activated protein kinase 1 (Homo sapiens) (P28482 whole entry): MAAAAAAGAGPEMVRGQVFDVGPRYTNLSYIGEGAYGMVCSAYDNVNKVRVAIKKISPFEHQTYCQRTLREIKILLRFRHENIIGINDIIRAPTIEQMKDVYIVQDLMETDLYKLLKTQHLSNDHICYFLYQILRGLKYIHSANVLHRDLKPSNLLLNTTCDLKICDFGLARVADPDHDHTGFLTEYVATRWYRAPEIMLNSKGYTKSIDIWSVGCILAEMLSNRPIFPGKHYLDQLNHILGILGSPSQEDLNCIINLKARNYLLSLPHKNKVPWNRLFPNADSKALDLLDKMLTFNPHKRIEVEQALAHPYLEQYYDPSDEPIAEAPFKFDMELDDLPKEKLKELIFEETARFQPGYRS
Chain of Mitogen-activated protein kinase 9 (Homo sapiens) (P45984 whole entry, looked up): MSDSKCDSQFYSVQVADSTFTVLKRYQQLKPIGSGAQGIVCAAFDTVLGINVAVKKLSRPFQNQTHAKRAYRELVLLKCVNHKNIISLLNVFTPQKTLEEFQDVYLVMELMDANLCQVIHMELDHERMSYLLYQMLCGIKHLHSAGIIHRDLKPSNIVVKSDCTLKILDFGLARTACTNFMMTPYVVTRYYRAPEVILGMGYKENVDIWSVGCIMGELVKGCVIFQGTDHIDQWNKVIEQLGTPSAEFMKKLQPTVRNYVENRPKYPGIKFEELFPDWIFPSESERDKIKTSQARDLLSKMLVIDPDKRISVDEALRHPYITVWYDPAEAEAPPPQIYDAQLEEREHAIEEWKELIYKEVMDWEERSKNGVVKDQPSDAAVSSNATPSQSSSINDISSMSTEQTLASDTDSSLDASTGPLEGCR

As for `O=C1NC(=O)C(c2ccccc2Cl)=C1Nc1cccc(O)c1`, the inhibition in experiment [1] was 1.81%; in [2], 7.57%; in experiment [3] it was 0.96%; in experiment [4], 3.38%; in [5], 2.21%; in experiment [6], 2.41%. Besides, the figures for the inhibition in experiment [7], in [8] and in [9] were 2.64%, 2.43% and 2.98%, respectively.

On to `NCc1ccc(-c2nc(-c3ccc(Cl)c(O)c3)c(-c3ccncc3)[nH]2)cc1`, for which the inhibition in experiment [10] came out at 65.4%; in [1], 0.11%; in experiment [2], 5.53%; in experiment [3], 0.99%; in experiment [4], 8.45%; in experiment [5], 4.51%. The inhibition is 15.8% in [6], -0.32% in experiment [7], 0.67% in experiment [8] and 0.94% in experiment [9].

Regarding `CCn1c(-c2nonc2N)nc2c(C#CC(C)(C)O)nc(CN3CCCC3)cc21`, the inhibition was 18.9% in experiment [10]; -1.35% in experiment [1]; 2.58% in [2]; -1.44% in experiment [3]; 0.75% in experiment [4]; 0.67% in experiment [5]. Also, the inhibition in experiment [6] is -2.07%; in experiment [7], -1.09%; in experiment [8] it was 0.12%; in [9] it was 0.51%.

In the case of `CS(=O)(=O)CCN(CC#N)Cc1ccc(-c2ccc3ncnc(Nc4ccc(OCc5cccc(F)c5)c(Cl)c4)c3c2)o1`, the inhibition in experiment [10] is -0.38%; in [1], -6.53%; in experiment [2], -4.34%; in experiment [3], 0.31%; in [4], 2.79%; in experiment [5], -0.56%. Moreover, the inhibition in experiment [6] stood at 2.18%; in experiment [7], 3.93%; in [8] it was 1.9%; in experiment [9] it was 1.67%.

Regarding `O=C1NC(=O)C(N2CCc3ccccc32)=C1c1ccc(Cl)cc1`, the inhibition is 0.01% in experiment [1]; 1.33% in experiment [2]; -0.41% in [3]; 2.92% in [4]; 3.51% in experiment [5]; 5.32% in [6]. In addition, the inhibition in [7] was 3.12%; in experiment [8] it was 5.91%; in [9] it was 5.26%.

Regarding `Cn1cc(C=C2C(=O)Nc3cccnc32)c2ccccc21`, the inhibition in experiment [10] was 8.9%; in experiment [1], -0.99%; in experiment [2] it was 13.8%; in [3] it was 1.64%; in experiment [4], 15.2%; in [5], 3.04%. Besides, the inhibition in [6] worked out at 6.24%; in [7] it was 2.02%; in [8], 2.73%; in experiment [9], 2.22%.

For the molecule `COc1cc2c(cc1Nc1nc(N3CCc4ccccc43)c3cc[nH]c3n1)N(C(=O)CN(C)C)CC2`, the inhibition in experiment [10] is 0.72%; in experiment [1], -1.15%; in experiment [2], 2.7%; in experiment [3] it was 1.42%; in experiment [4], 2.99%; in experiment [5], 1.11%. The inhibition came out at 1.82% in experiment [6], 0.85% in experiment [7], 2.12% in experiment [8] and 2.89% in experiment [9].

In the case of `CCn1c(-c2nonc2N)nc2cncc(C(=O)N3CC[C@H](N)C3)c21`, the inhibition in [10] amounted to 12.1%; in experiment [1], 1.36%; in experiment [2] it was 8.14%; in experiment [3] it was 0.99%; in experiment [4] it was 3%; in [5], 8.24%. In addition, the inhibition stood at 9.12% in experiment [6], 4.87% in experiment [7], 7.62% in experiment [8] and 3.48% in [9].

Turning to `Cc1ccc(C(=O)NC2CCCCC2)cc1-c1ccc(C(=O)NCC2CC2)cc1`, the inhibition was 0.33% in experiment [10]; -0.44% in [1]; 1.1% in experiment [2]; 1.23% in [3]; 3.16% in experiment [4]; 5.74% in experiment [5]. Further, the inhibition came to 6.33% in experiment [6], 3.78% in [7], 4.11% in experiment [8] and 2.55% in experiment [9].

Take `COc1cc2ncn(-c3cc(OCc4ccccc4Cl)c(C(N)=O)s3)c2cc1OC`: the inhibition is 9.93% in [10]; 0.06% in experiment [1]; 5.3% in [2]; 7.28% in [3]; 45.1% in experiment [4]; 2.23% in experiment [5]. Further, the inhibition is 4.49% in experiment [6], 0.95% in [7], 1.08% in [8] and -0.15% in experiment [9].

With `CC(=O)Nc1cccc(C#Cc2cncnc2Nc2ccc(OCc3cccc(F)c3)c(Cl)c2)n1`, the inhibition in [10] is 3.63%; in [1], 1.74%; in experiment [2], 3.28%; in [3] it was 0.85%; in experiment [4], 1.32%; in experiment [5], -0.98%. Besides, the inhibition is -1.17% in [6], -0.75% in experiment [7], -1.7% in experiment [8] and -0.64% in experiment [9].

Turning to `CS(=O)(=O)CCNCc1ccc(-c2ccc3ncnc(Nc4ccc(OCc5ccccc5)c(Cl)c4)c3c2)o1`, the inhibition in experiment [10] was 3.95%; in [1] it was -2.41%; in experiment [2], 2.91%; in [3], 4.33%; in experiment [4], 7.49%; in [5], -0.54%. Further, the inhibition was found to be 1.16% in experiment [6], 2.06% in [7], 1.18% in experiment [8] and 1.84% in experiment [9].

With `COc1ccc(-c2ccncc2)cc1C(N)=O`, the inhibition is 4.32% in experiment [10]; -2.78% in experiment [1]; 3.84% in experiment [2]; 0.07% in [3]; 4.19% in experiment [4]; 4.22% in experiment [5]. For the same molecule, the inhibition in experiment [6] was 5.45%; in [7], 5.23%; in experiment [8], 6.46%; in experiment [9], 3.61%.

As to `CC1=C(C(=O)Nc2ccc3[nH]ncc3c2)C(c2ccc3ccccc3c2)CC(=O)N1` (stereo not drawn), the inhibition in experiment [10] worked out at 7.81%; in [1] it was 1.49%; in experiment [2], 4.61%; in experiment [3], 1.02%; in experiment [4] it was 4.03%; in experiment [5] it was 0.73%. Also, the inhibition in [6] came to 2.65%; in experiment [7] it was 5.52%; in experiment [8], 39.5%; in experiment [9] it was 3.92%.

What is called inhibition is the relative decrease from the control value, in per cent.

The values are drawn from ChEMBL document CHEMBL1961873, “Compounds: GSK PKIS; Assays: Nanosyn kinase panel” (2012).
